# Data from the supplement of paper PMC10849652.
# Of roughly 8,800 targets only a part is listed; those with a hit were picked by preference. About 0.5% of all pairs of compound and target were hits. A number with no mark means an inactive call.
# Key:
# Assay in all cases: log2 fold change, soluble protein after heating vs DMSO (PISA); higher = thermal stabilisation; K562 lysate, 10 uM; active = over 0.2 and 3.5 SD of the protein, either way, in both replicates (recomputed)
# [1] = compound: CN1CC[C@H](c2c(O)cc(O)c3c(=O)cc(-c4ccccc4Cl)oc23)[C@H](O)C1 [alvocidib]
# Outline: (§1)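 The values are log-two fold changes in thermal stability compared with solvent controls and come from duplicates. They were obtained by TMTpro 16plex LC-MS/MS, with channel sums equalised, on the supernatant after 21,000xg for 90 min. That supernatant came from crude K562 extract at 1 mg/mL protein treated with 10 μM compound for 30 min, heated for 3 min across 48°C-58°C, pooled and brought to 0.5% NP-40 at 4°C.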
# [2] = compound: CN1CCc2c(c3ccccc3n2Cc2ccc(C(=O)NO)cc2)C1 [Tubastatin A]
# Outline: as §1
# [3] = compound: CNC(=O)C1=CC=CC=C1NC2=NC(=NC=C2Cl)NC3=C(C=C(C=C3)N4CCOCC4)OC
# Outline: as §1
# [4] = compound: CNC(=O)c1ccc(Nc2ncc(C(F)(F)F)c(NCc3nccnc3N(C)S(C)(=O)=O)n2)cc1 [defactinib]
# Outline: as §1
# [5] = compound: CNc1nc(-c2ccc3c(N)n[nH]c3c2)cc(N2C[C@@H](C(=O)NC3CCCCC3)CC[C@H]2C)n1
# Outline: as §1
# [6] = compound: COC(=O)N[C@@H](C)CNc1nccc(-c2cn(C(C)C)nc2-c2cc(Cl)cc(NS(C)(=O)=O)c2F)n1 [encorafenib]
# Outline: as §1
# [7] = compound: COC(=O)[C@H](CCSC)NC(=O)C1=C(C=C(C=C1)NC[C@H](CS)N)C2=CC=CC=C2
# Outline: as §1
# [8] = compound: COc1cc(Nc2ncc3c(n2)-c2ccc(Cl)cc2C(c2c(F)cccc2OC)=NC3)ccc1C(=O)O [alisertib]
# Outline: as §1
# [9] = compound: COc1cc2nc(-c3cc(F)ccc3O)nc(N[C@@H]3CNC[C@H]3C(C)(C)O)c2cc1OC
# Outline: as §1
# [10] = compound: COc1cc2ncnc(Nc3ccc(F)c(Cl)c3)c2cc1OCCCN1CCOCC1 [gefitinib]
# Outline: as §1
# Sequence of UniProt Q9H4L7 (Q9H4L7 whole entry, looked up): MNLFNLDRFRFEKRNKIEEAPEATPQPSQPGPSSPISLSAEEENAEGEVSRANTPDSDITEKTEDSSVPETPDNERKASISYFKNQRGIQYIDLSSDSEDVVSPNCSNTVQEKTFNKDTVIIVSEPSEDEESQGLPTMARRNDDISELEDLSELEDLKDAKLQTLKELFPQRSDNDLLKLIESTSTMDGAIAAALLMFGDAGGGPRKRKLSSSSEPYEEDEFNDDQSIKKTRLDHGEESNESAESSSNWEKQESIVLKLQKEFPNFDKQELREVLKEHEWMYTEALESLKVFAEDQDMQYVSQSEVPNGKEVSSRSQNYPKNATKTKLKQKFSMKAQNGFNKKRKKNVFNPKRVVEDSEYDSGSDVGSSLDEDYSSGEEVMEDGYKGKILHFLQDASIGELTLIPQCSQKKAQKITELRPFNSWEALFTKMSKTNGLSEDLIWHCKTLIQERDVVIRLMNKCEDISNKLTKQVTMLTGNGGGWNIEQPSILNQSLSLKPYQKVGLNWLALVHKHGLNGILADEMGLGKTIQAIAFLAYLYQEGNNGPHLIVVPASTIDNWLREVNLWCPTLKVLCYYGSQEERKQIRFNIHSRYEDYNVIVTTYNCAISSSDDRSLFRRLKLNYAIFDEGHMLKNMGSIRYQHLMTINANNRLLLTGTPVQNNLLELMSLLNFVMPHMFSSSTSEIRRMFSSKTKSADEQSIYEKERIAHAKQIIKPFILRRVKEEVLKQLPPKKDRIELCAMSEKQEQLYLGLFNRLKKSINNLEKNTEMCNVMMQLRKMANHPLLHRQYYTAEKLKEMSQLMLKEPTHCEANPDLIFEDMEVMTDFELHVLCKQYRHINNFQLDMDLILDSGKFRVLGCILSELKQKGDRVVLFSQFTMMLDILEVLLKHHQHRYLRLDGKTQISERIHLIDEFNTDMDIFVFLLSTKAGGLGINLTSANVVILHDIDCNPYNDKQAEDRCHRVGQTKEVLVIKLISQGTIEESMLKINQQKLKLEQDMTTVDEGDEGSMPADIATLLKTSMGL
# Sequence of UniProt Q96Q15 (Q96Q15 whole entry, looked up): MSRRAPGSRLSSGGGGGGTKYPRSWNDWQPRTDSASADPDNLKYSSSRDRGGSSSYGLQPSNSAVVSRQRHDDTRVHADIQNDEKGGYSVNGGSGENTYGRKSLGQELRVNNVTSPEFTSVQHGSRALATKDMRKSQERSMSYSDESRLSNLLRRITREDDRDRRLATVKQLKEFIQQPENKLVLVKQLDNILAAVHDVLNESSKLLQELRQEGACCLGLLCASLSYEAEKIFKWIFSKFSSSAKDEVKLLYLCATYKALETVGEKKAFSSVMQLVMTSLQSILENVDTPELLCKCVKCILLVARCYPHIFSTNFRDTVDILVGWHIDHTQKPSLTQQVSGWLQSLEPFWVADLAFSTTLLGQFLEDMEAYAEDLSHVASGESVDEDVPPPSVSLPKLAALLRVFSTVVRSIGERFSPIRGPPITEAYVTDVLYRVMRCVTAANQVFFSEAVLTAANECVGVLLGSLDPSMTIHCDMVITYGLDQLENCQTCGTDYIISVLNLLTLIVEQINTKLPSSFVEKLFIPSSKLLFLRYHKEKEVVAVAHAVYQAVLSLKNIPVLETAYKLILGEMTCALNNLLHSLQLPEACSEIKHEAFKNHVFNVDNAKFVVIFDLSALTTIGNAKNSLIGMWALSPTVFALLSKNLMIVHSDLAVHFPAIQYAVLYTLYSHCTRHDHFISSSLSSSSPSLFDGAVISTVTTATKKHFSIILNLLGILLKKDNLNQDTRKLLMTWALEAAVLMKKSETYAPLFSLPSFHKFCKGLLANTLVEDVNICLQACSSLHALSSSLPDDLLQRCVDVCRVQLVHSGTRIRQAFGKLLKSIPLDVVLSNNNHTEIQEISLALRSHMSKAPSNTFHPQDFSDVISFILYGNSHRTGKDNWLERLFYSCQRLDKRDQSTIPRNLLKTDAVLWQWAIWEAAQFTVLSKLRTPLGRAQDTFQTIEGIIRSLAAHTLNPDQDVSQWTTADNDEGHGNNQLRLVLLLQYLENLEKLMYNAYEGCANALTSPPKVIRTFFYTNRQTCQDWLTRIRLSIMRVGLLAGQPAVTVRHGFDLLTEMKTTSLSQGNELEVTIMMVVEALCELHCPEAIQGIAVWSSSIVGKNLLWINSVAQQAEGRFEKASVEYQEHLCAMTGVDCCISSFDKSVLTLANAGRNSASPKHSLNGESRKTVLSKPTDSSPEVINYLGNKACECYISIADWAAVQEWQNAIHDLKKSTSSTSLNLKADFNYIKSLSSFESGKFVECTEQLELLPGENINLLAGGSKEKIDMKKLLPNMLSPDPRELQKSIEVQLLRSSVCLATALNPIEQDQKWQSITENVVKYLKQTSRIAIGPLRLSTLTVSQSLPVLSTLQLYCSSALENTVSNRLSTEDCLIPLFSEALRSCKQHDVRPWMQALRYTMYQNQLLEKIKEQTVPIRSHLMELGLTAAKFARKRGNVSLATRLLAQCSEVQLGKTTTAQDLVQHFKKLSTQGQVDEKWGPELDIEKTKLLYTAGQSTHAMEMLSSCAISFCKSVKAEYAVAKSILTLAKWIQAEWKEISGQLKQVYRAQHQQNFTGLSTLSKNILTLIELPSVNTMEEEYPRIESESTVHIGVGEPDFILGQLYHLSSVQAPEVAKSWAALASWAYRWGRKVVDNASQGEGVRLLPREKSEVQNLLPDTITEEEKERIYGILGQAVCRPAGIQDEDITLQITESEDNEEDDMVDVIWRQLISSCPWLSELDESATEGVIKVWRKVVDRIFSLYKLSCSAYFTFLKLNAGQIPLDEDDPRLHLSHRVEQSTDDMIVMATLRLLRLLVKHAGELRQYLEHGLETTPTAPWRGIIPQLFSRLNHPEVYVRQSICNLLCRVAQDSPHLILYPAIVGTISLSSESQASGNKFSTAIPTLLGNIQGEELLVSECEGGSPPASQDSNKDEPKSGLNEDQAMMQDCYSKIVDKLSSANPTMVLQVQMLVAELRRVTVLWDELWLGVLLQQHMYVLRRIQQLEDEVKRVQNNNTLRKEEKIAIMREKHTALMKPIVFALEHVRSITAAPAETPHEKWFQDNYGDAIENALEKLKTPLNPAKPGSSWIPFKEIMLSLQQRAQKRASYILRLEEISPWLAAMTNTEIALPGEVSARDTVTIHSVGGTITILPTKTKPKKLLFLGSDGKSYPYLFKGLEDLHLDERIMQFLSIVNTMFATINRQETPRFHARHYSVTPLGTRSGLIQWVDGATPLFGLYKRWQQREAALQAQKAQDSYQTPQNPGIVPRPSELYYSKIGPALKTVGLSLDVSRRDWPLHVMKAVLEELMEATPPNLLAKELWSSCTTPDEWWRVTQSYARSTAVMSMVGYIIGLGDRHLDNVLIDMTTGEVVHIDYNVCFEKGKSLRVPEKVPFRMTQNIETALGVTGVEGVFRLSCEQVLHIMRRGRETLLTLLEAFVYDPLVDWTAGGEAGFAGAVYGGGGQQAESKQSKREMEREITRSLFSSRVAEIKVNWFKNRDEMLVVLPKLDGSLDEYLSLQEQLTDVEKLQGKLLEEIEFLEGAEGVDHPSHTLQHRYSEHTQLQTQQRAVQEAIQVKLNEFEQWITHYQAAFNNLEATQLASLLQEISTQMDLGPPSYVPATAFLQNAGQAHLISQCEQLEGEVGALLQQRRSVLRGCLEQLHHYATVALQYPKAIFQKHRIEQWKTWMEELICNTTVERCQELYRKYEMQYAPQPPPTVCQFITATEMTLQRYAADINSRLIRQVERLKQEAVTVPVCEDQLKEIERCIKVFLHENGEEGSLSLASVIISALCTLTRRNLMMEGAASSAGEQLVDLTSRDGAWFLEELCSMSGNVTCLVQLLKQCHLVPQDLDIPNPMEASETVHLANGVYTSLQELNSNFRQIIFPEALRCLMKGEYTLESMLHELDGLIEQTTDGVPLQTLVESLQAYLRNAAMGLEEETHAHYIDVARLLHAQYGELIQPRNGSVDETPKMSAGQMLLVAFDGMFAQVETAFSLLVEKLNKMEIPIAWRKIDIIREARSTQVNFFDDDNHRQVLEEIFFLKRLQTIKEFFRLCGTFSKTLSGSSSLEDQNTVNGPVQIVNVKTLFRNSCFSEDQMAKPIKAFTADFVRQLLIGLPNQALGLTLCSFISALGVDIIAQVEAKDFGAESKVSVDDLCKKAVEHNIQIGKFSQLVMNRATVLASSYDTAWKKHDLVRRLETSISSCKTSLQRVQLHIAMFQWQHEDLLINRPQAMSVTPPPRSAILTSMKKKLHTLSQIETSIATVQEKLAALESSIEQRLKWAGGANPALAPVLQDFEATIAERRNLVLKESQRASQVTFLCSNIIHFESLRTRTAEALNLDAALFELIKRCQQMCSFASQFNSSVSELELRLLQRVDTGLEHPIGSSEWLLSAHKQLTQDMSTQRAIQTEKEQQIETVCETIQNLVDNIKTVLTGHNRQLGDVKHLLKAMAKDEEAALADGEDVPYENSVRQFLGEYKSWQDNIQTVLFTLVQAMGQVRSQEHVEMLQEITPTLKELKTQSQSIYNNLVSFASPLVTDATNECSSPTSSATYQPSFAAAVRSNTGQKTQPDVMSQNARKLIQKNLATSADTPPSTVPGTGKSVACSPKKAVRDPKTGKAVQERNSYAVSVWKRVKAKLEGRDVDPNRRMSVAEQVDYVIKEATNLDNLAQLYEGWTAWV
# Sequence of UniProt Q96DI7 (Q96DI7 whole entry, looked up): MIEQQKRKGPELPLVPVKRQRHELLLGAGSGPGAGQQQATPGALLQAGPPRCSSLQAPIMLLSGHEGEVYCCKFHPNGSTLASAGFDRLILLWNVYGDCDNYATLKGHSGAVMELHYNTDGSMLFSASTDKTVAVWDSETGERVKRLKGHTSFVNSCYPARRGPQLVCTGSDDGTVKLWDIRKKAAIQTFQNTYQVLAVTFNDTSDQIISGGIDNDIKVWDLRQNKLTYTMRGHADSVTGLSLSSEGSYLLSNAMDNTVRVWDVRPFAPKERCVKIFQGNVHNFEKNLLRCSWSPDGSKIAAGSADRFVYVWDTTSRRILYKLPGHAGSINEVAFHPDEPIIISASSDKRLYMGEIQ
# Sequence of UniProt Q96EX1 (Q96EX1 whole entry, looked up): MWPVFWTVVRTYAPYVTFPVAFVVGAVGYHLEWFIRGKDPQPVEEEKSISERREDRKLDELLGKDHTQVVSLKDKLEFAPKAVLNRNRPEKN
Target,log2 fold change [1],log2 fold change [2],log2 fold change [3],log2 fold change [4],log2 fold change [5],log2 fold change [6],log2 fold change [7],log2 fold change [8],log2 fold change [9],log2 fold change [10]
STOML2 (UniProt Q9UJZ1),-0.017,0.095,-0.009,0.017,0.022,-0.007,-0.055,-0.004,0.052,0.08
SNRNP40 (UniProt Q96DI7),-0.026,0.021,-0.019,-0.009,-0.021,-0.025,-0.01,0.016,-0.004,-0.01
SMIM12 (UniProt Q96EX1),0.22,0.007,0.065,0.025,0.07,-0.067,-0.018,0.018,-0.044,-0.033
SLC39A11 (UniProt Q8N1S5),-0.02,-0.065,0.107,0.338,-0.111,-0.059,-0.23,-0.047,0.097,0.059
SHCBP1 (UniProt Q8NEM2),0.001,-0.122,-0.043,0.012,-0.084,0.049,-0.003,0.088,-0.015,0.055
STK38 (UniProt Q15208),0.014,-0.056,0.912 (active),0.502 (active),-0.037,-0.033,0.056,0.003,0.266,0.005
SSNA1 (UniProt O43805),0.016,0.038,0.043,-0.036,0.109,0.023,-0.115,0.027,-0.014,0.013
TAF6L (UniProt Q9Y6J9),0.018,-0.109,-0.035,0.001,-0.116,0.096,-0.051,0.006,0.006,-0.046
SMAP2 (UniProt Q8WU79),0.017,-0.002,-0.058,0.024,-0.086,0.047,-0.037,-0.004,0.01,-0.03
STK4 (UniProt Q13043),0.011,-0.095,0.365,0.231,0,-0.073,-0.055,0.051,0.257,0.002
SRSF9 (UniProt Q13242),-0.021,-0.165,0.002,-0.054,-0.044,0,-0.084,-0.013,-0.017,-0.022
"SNX6, A0A0A0MRI2",0.076,-0.051,0.004,0.008,-0.024,0.007,0.171,-0.008,-0.003,-0.01
SHC1 isoform 6 (UniProt P29353),0.186,0.035,0.001,-0.031,0.086,0.15,-0.078,-0.008,-0.014,-0.035
TAF9 (UniProt Q16594),0.032,-0.026,0.014,-0.03,-0.004,0.099,-0.041,0.004,0.038,0.084
SRSF7 (UniProt Q16629),-0.2,-0.005,-0.057,-0.06,0.051,0.032,0.049,0.006,0.038,0.067
SFR1 isoform 2 (UniProt Q86XK3),-0.014,-0.003,-0.009,-0.155,-0.005,0.014,-0.007,0.004,-0.007,-0.03
SLC38A1 (UniProt Q9H2H9),-0.111,0.022,-0.026,-0.016,-0.054,0.019,-0.045,-0.021,0.011,0.073
STK25 (UniProt O00506),-0.016,-0.093,0.023,0.147,-0.023,0.025,-0.04,-0.007,0.036,-0.065
STK36 (UniProt Q9NRP7),-0.33,0.331,-0.048,-0.263,0.528,-0.027,0.042,0.081,0.199,-0.093
TANGO6 (UniProt Q9C0B7),-0.094,-0.031,-0.005,-0.047,0,-0.024,-0.009,-0.022,0.027,0.117
SH3GL3 isoform 3 (UniProt Q99963),-0.263,-0.14,0.024,-0.063,0.15,0.072,-0.041,-0.076,0.09,0.041
SNRPD3 (UniProt P62318),-0.121,0.014,-0.003,-0.046,-0.068,-0.014,0.027,0.017,0.022,0.052
SPAG5 (UniProt Q96R06),-0.019,-0.119,0.031,0.008,0.003,0.071,-0.081,-0.01,-0.017,0.019
SMARCAD1 isoform 2 (UniProt Q9H4L7),-0.007,-0.13,0.037,0.03,0.003,0.029,0.052,-0.018,0.004,0.028
SOAT1 (UniProt P35610),-0.033,0.086,0.036,-0.022,-0.002,0.065,0.123,-0.014,-0.076,0.047
SYNRG (UniProt Q9UMZ2),0.026,-0.016,-0.021,0.015,0.002,-0.004,0.024,0.033,0.003,-0.006
SMIM8 (UniProt Q96KF7),-0.01,0.034,-0.041,0.034,0.066,0.028,0.078,0.062,0.014,-0.015
SVIP (UniProt Q8NHG7),-0.014,0.028,-0.017,0.025,0.098,-0.042,-0.055,0.05,-0.039,-0.099
SMG1 (UniProt Q96Q15),0.022,-0.05,0.01,0.033,-0.046,0.016,0,-0.02,-0.013,0.012
SRPK1 (UniProt Q96SB4),0.286 (active),-0.062,0.189,0.106,0.008,-0.029,0.102,0.006,0.015,0.018
